Measured values as given in PubChem BioAssay AID743172 (National Center for Advancing Translational Sciences (NCATS), 2013).
Several values for one entry are separate records, joined by “and”; a condition that tells them apart may be missing. Equal values may be shown once. Records with an inconclusive call do not appear. Activity calls are given as the source filed them. The call rests on the fitted dose curve; in most records, active means well fitted activation curve with a large enough effect; inconclusive means small, poorly fitted or top-dose-only effect; inactive means no such curve, though single readings can be large or run the other way.

assay: Extended Characterization of HPGD Inhibitors: PGE2 Assay in LNCaP Cells; details: PGE2 HTRF level, 16 h; series mostly up to 100 µM
Source text: The central role of HPGD is to inactivate prostaglandins such as prostaglandin E2 (PGE2) or prostaglandin D2 (PGD2). These prostaglandins are involved in a number of processes, including inflammation, differentiation, and cellular signaling, which makes HPGD an important target for pharmacological intervention. A number of prostaglandins of particular biological interest have been identified as substrates of HPGD. […] Over-production of PGE2 has been reported to promote tumor-associated neovascularization, cell proliferation, and tumor growth. […] In this orthogonal assay, we set out to measure if compounds were able to increase PGE2 production NIH Chemical Genomics Center [NCGC] NIH Molecular Libraries Probe Centers Network [MLPCN] MLPCN Grant: MH084681 Assay Submitter (PI): Structural Genomics Consortium
A549 cells, LNCaP cells or media were dispensed in 384-well plates (ProxiPlate-384 Plus, PerkinElmer, Shelton, CT) at 5,000 cells/9.9 uL/well using a CappAero384 multichannel pipette (Odense, Denmark). Separately on the plate, 10 uL of PGE2 calibration standards at a starting assay concentration of 5,000 pg/mL (1:2 dilution, 12-points, n = 1, prepared in media, Cisbio, Bedford, MA) were dispensed. Compounds (100 nL, final concentration range from 41.9 nM to 100 uM) were transferred using an ATS Acoustic Liquid Dispenser (EDC Biosystems, Fremont, CA). After being mixed using an automated liquid handler (CyBio, Jena, Germany), samples were incubated (37 deg C, 5% CO2, under a humidified atmosphere) for 16 hours. PGE2 labeled conjugates were added to each well, first 5 uL of PGE2-d2, followed by 5 uL of anti-PGE2-cryptate, centrifuged (1,500 rpm, 15 sec) and incubated (RT, protected from light) for 5 hours. Time-resolved fluorescence intensity (320 nm excitation, 615 and 665 nm emission) was measured using an Envision plate reader (PerkinElmer). Data was expressed as the ratio of 665 nm/615 nm emissions. Concentration (pg/mL) of samples were calculated from a 4-parameter logistic calibration curves of the PGE2 standards.

Potency, inactive:
Cc1cccc(-n2cnc3cc(C(=O)NC(C)(C)C)ccc32)c1
CCOC(=O)c1ccc(-n2cnc3cc(C(=O)N4CCCCC4)ccc32)cc1
c1ccc(-n2cc(-c3nnc4n3CCCCC4)cn2)cc1
Cc1cccc(-n2cnc3cc(C(=O)N4CCC(c5ccccc5)CC4)ccc32)c1
FC(F)(F)c1ccc(-c2nc(-c3nnc4n3CCCCC4)c(C(F)(F)F)o2)cc1
N#Cc1ccccc1CNc1nc2ncc(Br)cc2[nH]1
Cc1cccc(-n2cnc3cc(C(=O)N4CCC(Cc5ccccc5)CC4)ccc32)c1

Potency, active:
COc1ccc(CSc2nc3ncc(Br)cc3[nH]2)cc1F 22.2 µM
Cc1cccc(-n2cnc3cc(C(=O)N4CCCCC4)ccc32)c1 702 nM and 884 nM
COc1cccc(-n2cnc3cc(C(=O)N4CCCCC4)ccc32)c1 0.28 µM
N#Cc1ccccc1CSc1nc2ncc(Br)cc2[nH]1 35.2 µM
CC(C)(C)n1cnc2cc(C(=O)N3CCCCC3)ccc21 0.884 µM
Clc1ccccc1CSc1nc2ncc(Br)cc2[nH]1 44.3 µM
O=C(c1ccc2c(c1)ncn2-c1cccc(C(F)(F)F)c1)N1CCCCC1 2.8 µM
CCOC(=O)c1ccc(-n2c(C)cc(-c3nnc4n3CCCCC4)c2C)cc1 14 µM
Cc1cc(-c2nnc3n2CCCCC3)c(C)n1-c1cccc(Cl)c1 0.558 µM
Cc1cc(-c2nnc3n2CCCCC3)c(C)n1-c1cccc(C#N)c1 1.76 µM
Brc1cnc2nc(SCc3ccccc3)[nH]c2c1 44.3 µM
Cc1cccc(-n2cnc3cc(C(=O)NC4CCCCC4)ccc32)c1 22.2 µM
Cc1cc(-c2nnc3n2CCCCC3)c(C)n1-c1ccc(Br)cc1 2.8 µM
Fc1ccc(CSc2nc3ncc(Br)cc3[nH]2)cc1 35.2 µM
Cc1ccccc1CSc1nc2ncc(Br)cc2[nH]1 22.2 µM
N#Cc1cccc(CSc2nc3ncc(Br)cc3[nH]2)c1 35.2 µM
Brc1cnc2nc(SCc3ccncc3)[nH]c2c1 4.43 µM
Cc1ccc(-n2cnc3cc(C(=O)N4CCCCC4)ccc32)cc1 0.443 µM
FC(F)(F)c1cccc(CSc2nc3ncc(Br)cc3[nH]2)c1 35.2 µM
FC(F)(F)c1ccc(CSc2nc3ncc(Br)cc3[nH]2)cc1 44.3 µM
N#Cc1ccc(CSc2nc3ncc(Br)cc3[nH]2)cc1 22.2 µM
COc1ccc(-n2cnc3cc(C(=O)N4CCCCC4)ccc32)cc1 0.884 µM
CC(C)c1cccc(-n2cnc3cc(C(=O)N4CCCCC4)ccc32)c1 2.8 µM
O=[N+]([O-])c1ccc(CSc2nc3ncc(Br)cc3[nH]2)cc1 2.22 µM
Cc1cc(-c2nnc3n2CCCCC3)c(C)n1-c1ccc([N+](=O)[O-])cc1 2.22 µM
O=C(c1ccc2c(c1)ncn2-c1cccc(Cl)c1)N1CCCCC1 0.222 µM
CC(C)(C)c1ccc(-n2cnc3cc(C(=O)N4CCCCC4)ccc32)cc1 4.43 µM
Clc1ccc(CSc2nc3ncc(Br)cc3[nH]2)cc1 14 µM
CCCCn1cnc2cc(C(=O)N3CCCCC3)ccc21 4.43 µM
Brc1cnc2nc(SCc3ccccn3)[nH]c2c1 11.1 µM
Clc1ccc(CSc2nc3ncc(Br)cc3[nH]2)cc1Cl 22.2 µM
Cc1cc(-c2nnc3n2CCCCC3)c(C)n1-c1cccc2ccccc12 884 nM and 1.76 µM
Cc1cc(-c2nnc3n2CCCC3)c(C)n1-c1ccccc1 7.03 µM
